Data taken from PubChem BioAssay.
Calls of active or inactive are those of the source. Unless noted, no stated cut-off is given here; in the data, active means nuclear beta-catenin stimulation mostly above about 4.2% (no sharp cut-off); inactive means mostly below about 10%.

Legend:
[1] = Wnt pathway potentiators raising nuclear beta-catenin – imaging, WNT3A-conditioned medium, mouse C2C12, NPC library, primary screen (AID 1117326); conditions: stronger effect = higher value; further: reference of the scale not given here
[2] = stimulators of insulin release from INS-1E, primary screen, cell-based, 5 mM glucose, NPC library (AID 1117329;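 active means compound raises insulin release from rat beta cells at 5 mM glucose, no numeric limit stated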; further: reference of the scale not given here); conditions: rat INS-1E insulin secretion, at 10 µM, stronger effect = higher value
[3] = growth inhibition of GSK3B-pretreated HCT116 cells – cell-based, CellTiter-Glo, 0.2 to 20 µM (AID 1117336;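 active means compounds lowering colon cancer cell viability after pretreatment blocking the GSK3B kinase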); conditions: HCT116 viability after GSK3B inhibitor, at 20 µM, stronger effect = higher value
[4] = inhibition of endothelial tube formation, primary screen, imaging, VEGF stimulated, CD31 staining, tube area, NPC library (AID 1117340;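 active means compound that reduces growth-factor-driven endothelial tube area in a mixed cell culture, no cutoff stated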); conditions: VEGF-stimulated ADSC/ECFC co-culture, at 10 µM, stronger effect = higher value
[5] = GLP1 release stimulators, primary, NCI-H716, NPC library (AID 1117341;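 active means compound raises GLP1 secretion from the human gut endocrine cells, with no numeric limit stated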; further: reference of the scale not given here); conditions: NCI-H716 cells, at 10 µM, stronger effect = higher value
[6] = HCT116 colon cancer cell growth inhibition, primary screen, CellTiter-Glo luminescence, NPC library (AID 1117342;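 active means compounds that lower survival of HCT116 colon cancer cells in the luminescence readout, no numeric limit stated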); conditions: at 20 µM (top of the series)
[7] = reduced SW480 viability measured with CellTiter-Glo, NPC library, primary (AID 1117343;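 active means compounds that lower viability of the colon cancer cells in the luminescence readout, with no numeric limit stated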); conditions: CellTiter-Glo luminescence; at 20 µM (top of the series)
[8] = NPC library primary testing for decreased DLD-1 cell viability via CellTiter-Glo (AID 1117346;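 active means compounds that lower survival of DLD-1 colon cancer cells in the luminescence readout, no cutoff given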); conditions: DLD-1 viability, CellTiter-Glo luminescence; at 20 µM (top of the series)

Row | Structure (SMILES) | nuclear beta-catenin stimulation ([1]; at 10 µM) | nuclear beta-catenin stimulation ([1]; stimulation, at 2 µM) [%] | insulin secretion stimulation [2] | viability decrease [3] | tube area decrease [4] | GLP1 secretion stimulation [5] | inhibition of viability [6] | viability decrease (inhibition) [7] | viability decrease (inhibition) [8]
1 | Nc1ccc(C(=O)N2CC3CC(CN(Cc4ccccc4)C3)C2)cc1 | 3.2% (inactive) | 0.5 | 0.1% (inactive) | 1.2% (inactive) | -12.8% (inactive) | 1.7% (inactive) | 23.2% (inactive) | 9.4% (inactive) | 7.3% (inactive)
2 | CCN1CCN(C(=O)N[C@@H](C(=O)N[C@@H]2C(=O)N3[C@@H]2SC(C)(C)[C@H]3C(=O)O)c2ccccc2)C(=O)C1=O | 0.2% (inactive) | 0.9 | -0.5% (inactive) | -21.3% (inactive) | -12.7% (inactive) | -0.4% (inactive) | 23.9% (inactive) | 8.3% (inactive) | -5.2% (inactive)
3 | CCCCCCCCCCCCCCCCCCO | 0.4% (inactive) | -0.4 | -1.7% (inactive) | -15.2% (inactive) | -3.6% (inactive) | 1.9% (inactive) | -11.1% (inactive) | 0.9% (inactive) | -5.65% (inactive)
4 | CCOc1cc(OCC)c(C(=O)CCC(=O)O)cc1OCC | -1.4% (inactive) | 0.2 | 0.5% (inactive) | -11.3% (inactive) | 3.4% (inactive) | -1.3% (inactive) | 11.4% (inactive) | 0.4% (inactive) | 3.7% (inactive)
5 | COc1cc(C(=S)N2CCOCC2)ccc1O | 1.6% (inactive) | 0 | 3.9% (inactive) | -5.7% (inactive) | 1.9% (inactive) | -3.6% (inactive) | -4.3% (inactive) | -4.6% (inactive) | -2.7% (inactive)
6 | CCC(=O)Oc1ccc2c(c1)CC[C@@H]1[C@@H]2CC[C@@]2(C)[C@H]1C[C@@H](OC(=O)CC)[C@@H]2OC(=O)CC | 1.7% (inactive) | 1.2 | 2.5% (inactive) | -51.4% (inactive) | 28.9% (inactive) | -6.9% (inactive) | 31.7% (inactive) | 67.4% (active) | -2.6% (inactive)
7 | Cc1cccc(N(C)C(=S)Oc2ccc3c(c2)C2CCC3C2)c1 (stereo unspecified) | 0.3% (inactive) | 0.6 | 1% (inactive) | -64.8% (inactive) | 15.8% (inactive) | -4.7% (inactive) | 50.2% (active) | 80% (active) | 56.8% (active)
8 | Cc1c(I)c(=O)n(-c2ccccc2)n1C | -0.6% (inactive) | 0.4 | 0.4% (inactive) | -4.55% (inactive) | 1.2% (inactive) | 0.6% (inactive) | -8.9% (inactive) | 26.3% (inactive) | 33.4% (inactive)
9 | CCCCCCCCCCCCCCCCCC(=O)OCC(O)CO (stereo unspecified) | -0.4% (inactive) | 1.7 | 2.1% (inactive) | 1% (inactive) | -4.1% (inactive) | -0.3% (inactive) | 2.77% (inactive) | -13.8% (inactive) | -7.2% (inactive)
10 | NC(=O)NNc1ccccc1 | 3.2% (inactive) | 0.7 | -1.9% (inactive) | -9.75% (inactive) | 16% (inactive) | 1.4% (inactive) | -3% (inactive) | 30.5% (inactive) | 7.45% (inactive)
11 | CCC1(c2cnc[nH]2)Cc2ccccc2C1 | 1.2% (inactive) | 1.5 | 13.1% (inactive) | 38% (inactive) | 22.4% (inactive) | -3.3% (inactive) | -0.4% (inactive) | 19.3% (inactive) | 38.2% (inactive)
12 | CC(C)C(=O)Nc1cccc(C2CN3CCSC3=N2)c1 (stereo unspecified) | 1.5% (inactive) | 1.8 | -0.5% (inactive) | -30.9% (inactive) | -4.2% (inactive) | 5% (inactive) | 4.17% (inactive) | 13% (inactive) | -14.4% (inactive)
13 | CCCc1ccc(OCC(=O)N2CCN(C(=O)COc3ccc(CCC)cc3OC)CC2)c(OC)c1 | 0.8% (inactive) | 2.5 | 2.6% (inactive) | -50.5% (inactive) | 43.5% (active) | 10.9% (inactive) | 48.2% (inactive) | 97.2% (active) | 101% (active)
14 | Cc1ccc2c(Br)cc(Br)c(O)c2n1 | 43% (active) | 5.5 | 2.4% (inactive) | 91% (active) | 106% (active) | -1.3% (inactive) | 79.2% (active) | 90.3% (active) | 93.3% (active)
